Source: PubChem BioAssay (NCATS)

Assay: Cell Proliferation Assay against the TMD8 Cell Line (AID 651645);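 further: cells exposed to compound for 48 h before reading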
Settings: TMD8 DLBCL cell line proliferation/viability; at 46.1 µM (top of the series) unless noted
Text: One class of targeted therapeutics showing early clinical success in killing of ABC DLBCL lines are small molecule inhibitors of the Bruton tyrosine kinase (BTK) 11.
Prior to any combination assays, using an NCATS developed oncology compound library called the Mechanism of Interrogation Plate (MIPE), two well studied ABC DLBCL lines (TMD8 and HBL1) were screened using a cell viability assay (CellTiterGlo) and a 12-point titration series for each single agent. These initial experiments offered insight into the concentration range that offered the best coverage of activity and non-activity to assure relevant data is generated. In addition to the viability signature associated with this library, we examined the apoptotic response of each agent versus the TMD8 line as judged by caspase 3/7 activation. Activity was assayed at both 8 and 16 hour time-points to gain an appreciation of which agents induced an apoptotic response in a reasonable timeframe from a therapeutic exposure perspective. MIPE was also assayed for single agent viability in a human mesenchymal stem cell (hMSC) line as a surrogate of each library member's potential therapeutic index.
A total of 500 log growing TMD8 cells are seeded per well in 5 uL of a RPMI with glutamine (or Glutamax), without phenol red plus 5% FBS and 1X Pen/Strep into 1536 -solid white high base tissue culture treated Greiner One Bio Plates (789173-F) using a multidrop combi dispenser and a small sterile cassette. Compounds and controls totaling 23nL per well (negative control DMSO and positive control 9.2 uM Bortezomib-final) are immediately added to the plates using a 1536 head pin tool from Kalypsys. The plates are then covered with stainless steel gasket lids from Kalypsys and incubated for 48 hours at 37C under 95% relative humidity with 5% CO2. After 48 hours, the plates are removed and allowed to reach room temperature before 3 uL of Cell Titer Glo reagent (Promega) is added using an Aurora Flying Reagent Dispenser Bioraptor. The plates are then spun at 1000 rpms to remove bubbles and incubated for 15 minutes at room temperature before read on a ViewLux using a luminescent filter with a 10 second exposure. The relative luciferase units are used to calculated percent activity using DMSO as 100% and Bortezomib as 0%.

Structure (SMILES)	viability (% of control)
O=C(Oc1ccc([N+](=O)[O-])cc1)N1CCC(C(O)(c2ccc3c(c2)OCO3)c2ccc3c(c2)OCO3)CC1	68.8%
Nc1nc(-c2nn(Cc3ccccc3F)c3ncccc23)nc(N)c1N1CCOCC1	91.5%
COc1ccc2c(c[n+](C)c3c4cc5c(cc4ccc23)OCO5)c1OC	3.33%
C=CCON=C(C[C@H]1O[C@@H]2O[C@]3(C)CC[C@@H]4[C@H](C)CC[C@@H]([C@H]1C)[C@@]24OO3)[C@H]1O[C@@H]2O[C@]3(C)CC[C@H]4[C@H](C)CC[C@@H]([C@@H]1C)[C@@]24OO3	10.2%
Cc1nc(-c2ccc(-c3ccc(C(=O)N4CCc5cc6c(cc54)C4(CCN(C)CC4)CO6)cc3)c(C)c2)no1	2.26%
CC(=O)Nc1ccc(OC[C@](C)(O)C(=O)Nc2ccc([N+](=O)[O-])c(C(F)(F)F)c2)cc1	86.6%
Cc1c(C(=O)Nc2cccc(C(F)(F)F)c2)cc(-c2ccccc2)n1CCCN1CCOCC1	3.39%
CC1CC(C)C(=O)C(C(O)CC2CC(=O)NC(=O)C2)C1 (stereo unspecified)	1.51% [at 92.2 µM]
Cc1ccccc1-n1c(Cn2cnc3c(N)ncnc32)nc2cccc(C)c2c1=O	15.8%
CC(C)[C@]12O[C@H]1[C@@H]1O[C@]13[C@]1(O[C@H]1C[C@H]1C4=C(CC[C@@]13C)C(=O)OC4)[C@@H]2O	3.13%
CCCCN1CCC(CNC(=O)c2c3n(c4ccccc24)CCCO3)CC1	119%
